Test results taken from PubChem BioAssay (NCI).
The panel holds about 83,000 compounds, 20% with a hit somewhere; the sample as a whole holds those more often.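 Percent growth is the endpoint: 0 to 100 indicates growth inhibition (40 means 60% inhibition), 0 means no net growth, and negative values indicate cell death.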 Calls of active or inactive are those of the source. Rule for the calls: active = growth percent below 10; inactive = the rest.

How the values were obtained:
Assay in all cases: NCI-60 one-dose screen, 48 h (100 = growth as untreated, 0 = no growth, -100 = all killed)
Conditions in all cases: 10 µM unless noted
HCT-15 colon = tested on: HCT-15 colon
HT29 colon = tested on: HT29 colon
SNB-75 CNS = tested on: SNB-75 CNS
SNB-19 CNS = tested on: SNB-19 CNS
U251 CNS = tested on: U251 CNS
PC-3 prostate = tested on: PC-3 prostate
SK-MEL-5 melanoma = tested on: SK-MEL-5 melanoma
UACC-62 melanoma = tested on: UACC-62 melanoma
LOX IMVI melanoma = tested on: LOX IMVI melanoma
SK-MEL-28 melanoma = tested on: SK-MEL-28 melanoma

Measured: growth

COc1cc(OC)c(S(N)(=O)=O)cc1C(=O)/C=C/c1ccccc1
active: LOX IMVI melanoma 3.55%
inactive: HCT-15 colon 11.3% | HT29 colon 25.3% | SNB-75 CNS 77.4% | SNB-19 CNS 47.5% | U251 CNS 28.5% | PC-3 prostate 32.9% | SK-MEL-5 melanoma 23.2% | UACC-62 melanoma 42.8% | SK-MEL-28 melanoma 58%

Cn1cc(-c2nn3c(=O)cc(-c4ccccc4)nc3s2)c2cc(F)ccc21
inactive: HCT-15 colon 29.6% | HT29 colon 33.3% | SNB-75 CNS 30.9% | SNB-19 CNS 65.6% | U251 CNS 48.5% | PC-3 prostate 34.8% | SK-MEL-5 melanoma 43.8% | UACC-62 melanoma 33.9% | LOX IMVI melanoma 59.3% | SK-MEL-28 melanoma 45.2%

COc1ccc(/C(C)=C(\c2ccc(Cl)cc2)c2ccc(OCCN)cc2)cc1
inactive: HCT-15 colon 40.5% | SNB-75 CNS 88.9% | SNB-19 CNS 87.8% | U251 CNS 61.9% | PC-3 prostate 78.9% | SK-MEL-5 melanoma 96.7% | UACC-62 melanoma 98.5% | SK-MEL-28 melanoma 86.1%
active: HT29 colon 0.975% | LOX IMVI melanoma 0.915%

CN(C)C(=O)C1=NC(CO)C(=O)N(c2ccc(Cl)cc2)N1 (stereo not given)
inactive: HCT-15 colon 102% | HT29 colon 102% | SNB-75 CNS 105% | SNB-19 CNS 102% | U251 CNS 101% | PC-3 prostate 90.8% | SK-MEL-5 melanoma 102% | UACC-62 melanoma 96.6% | LOX IMVI melanoma 95.3% | SK-MEL-28 melanoma 107%

NC(N)=NS(=O)(=O)c1ccc(N=NC2C(=O)NN(c3ccccc3)C2=O)cc1 (stereo not given)
inactive: HCT-15 colon 101% | HT29 colon 112% | SNB-75 CNS 84.1% | SNB-19 CNS 98.9% | U251 CNS 103% | PC-3 prostate 95.2% | SK-MEL-5 melanoma 98.9% | UACC-62 melanoma 96.1% | LOX IMVI melanoma 96.6% | SK-MEL-28 melanoma 111%

CCCCCCNC(=O)Oc1ccc(/C(=C(/C)c2ccccc2)c2ccc(OCCN(C)C)cc2)cc1
active: HCT-15 colon -32.3% | HT29 colon -25.6%
inactive: SNB-75 CNS 73.5% | SNB-19 CNS 64.4% | U251 CNS 54.7% | PC-3 prostate 70.6% | SK-MEL-5 melanoma 78.2% | UACC-62 melanoma 52.8% | LOX IMVI melanoma 13.8% | SK-MEL-28 melanoma 55.1%

C=C(C)[C@@H]1CC[C@]2(COS(C)(=O)=O)CC[C@]3(C)[C@H](CC[C@@H]4[C@@]5(C)CCCNC(C)(C)[C@@H]5CC[C@]43C)[C@@H]12
inactive: HT29 colon 19.7% | SNB-75 CNS 112% | SNB-19 CNS 81.5% | U251 CNS 13.6% | PC-3 prostate 67.7% | SK-MEL-5 melanoma 97.4% | UACC-62 melanoma 74.8% | SK-MEL-28 melanoma 103%
active: HCT-15 colon 3.99% | LOX IMVI melanoma -79%

COc1ccc([C@@H]2[C@@H](O)C(=O)N2c2cc(OC)c(OC)c(OC)c2)cc1Cl
inactive: HCT-15 colon 10.5% | HT29 colon 12.8% | SNB-75 CNS 53.4% | SNB-19 CNS 30% | PC-3 prostate 17.5% | UACC-62 melanoma 26.1% | LOX IMVI melanoma 18.5% | SK-MEL-28 melanoma 64.2%
active: U251 CNS 1.75% | SK-MEL-5 melanoma 0.0843%

CCNCCCn1c2c(c3cc(OC)c(OC)cc3c1=O)C(=O)c1cc(OC)cnc1-2
active: HT29 colon -60.9% | U251 CNS -16.1% | SK-MEL-5 melanoma -18.2% | UACC-62 melanoma 5.63% | LOX IMVI melanoma -8.19%
inactive: HCT-15 colon 22% | SNB-75 CNS 17.1% | SNB-19 CNS 25.3% | PC-3 prostate 46.5% | SK-MEL-28 melanoma 64.7%

CNC(=O)c1cc(Oc2ccc3nc(NC(=O)c4cccc(C(F)(F)F)c4)sc3c2)ccn1
inactive: HCT-15 colon 98.1% | HT29 colon 106% | SNB-75 CNS 90.7% | SNB-19 CNS 93.3% | U251 CNS 104% | PC-3 prostate 102% | SK-MEL-5 melanoma 101% | UACC-62 melanoma 85% | LOX IMVI melanoma 99.3% | SK-MEL-28 melanoma 89.8%

COc1ccc(/C=N\NC(=O)c2ccc3nc(-c4ccc(Br)cc4)[nH]c3c2)cc1
active: U251 CNS -51.5% | LOX IMVI melanoma -26%
inactive: HCT-15 colon 48.1% | HT29 colon 17.5% | SNB-75 CNS 46.1% | SNB-19 CNS 19.2% | PC-3 prostate 20.8% | SK-MEL-5 melanoma 24.2% | UACC-62 melanoma 34.6% | SK-MEL-28 melanoma 13.8%

CCCCCCNC(=O)Oc1ccc(/C(=C(\C)c2ccc(Cl)cc2)c2ccc(OCCN(C)C)cc2)cc1
inactive: SNB-75 CNS 75.8% | SNB-19 CNS 60.8% | U251 CNS 46% | PC-3 prostate 56% | SK-MEL-5 melanoma 47.9% | UACC-62 melanoma 84.7% | SK-MEL-28 melanoma 75%
active: HCT-15 colon 7.58% | HT29 colon 5.99% | LOX IMVI melanoma -67.8%

O=C1Nc2ccc(Cl)cc2/C1=C/c1ccc(OCc2ccc(Br)cc2F)cc1
inactive: HCT-15 colon 102% | HT29 colon 104% | SNB-75 CNS 100% | SNB-19 CNS 100% | U251 CNS 97.4% | PC-3 prostate 93% | SK-MEL-5 melanoma 92.6% | UACC-62 melanoma 93.6% | LOX IMVI melanoma 92.7% | SK-MEL-28 melanoma 105%

CCOC(=O)/C=c1\sc2n(c1=O)C1C(NN=2)N(CC)C(=O)N1CC (stereo not given)
inactive: HCT-15 colon 31% | HT29 colon 26.4% | SNB-75 CNS 52.2% | SNB-19 CNS 54.2% | U251 CNS 68.9% | PC-3 prostate 55.7% | SK-MEL-5 melanoma 54% | UACC-62 melanoma 39% | LOX IMVI melanoma 53.5% | SK-MEL-28 melanoma 71.9%

COc1ccc(NC(=O)[C@H](C)NC(=O)OC(C)(C)C)cc1C(=O)Nc1cccc(-c2cc(=O)c3c(OC)c(OC)c(OC)cc3o2)c1
inactive: SNB-19 CNS 16.9%
active: HCT-15 colon 3.87% | HT29 colon -10.5% | SNB-75 CNS -18.3% | U251 CNS -34.1% | PC-3 prostate -36.9% | SK-MEL-5 melanoma -91.1% | UACC-62 melanoma -40.8% | LOX IMVI melanoma -73.7% | SK-MEL-28 melanoma 0.755%

Cc1ccc(Cc2cnc(NC(=O)/C(C#N)=C/c3ccc(-c4ccc(Cl)cc4)o3)s2)cc1
inactive: HCT-15 colon 93.3% | HT29 colon 97.1% | SNB-75 CNS 94.9% | SNB-19 CNS 106% | U251 CNS 102% | PC-3 prostate 87.6% | SK-MEL-5 melanoma 92.4% | UACC-62 melanoma 95.4% | LOX IMVI melanoma 81.3% | SK-MEL-28 melanoma 103%

CN1CCN(Cc2ccc(NC(=O)c3cncc(C#Cc4cnc5ccc(O[C@H]6CCOC6)nn45)c3)cc2C(F)(F)F)CC1
active: HCT-15 colon -49.3% | HT29 colon -67.8% | SNB-75 CNS -95.9% | SNB-19 CNS -69.2% | U251 CNS -85.4% | PC-3 prostate -9.05% | SK-MEL-5 melanoma -95.2% | UACC-62 melanoma -45.3% | LOX IMVI melanoma -88.1% | SK-MEL-28 melanoma -80.3%

Cn1ccnc1C(=O)/C=C/c1ccc(C(=O)Nc2ccc(NC(=O)CCNC(=O)c3csc(Br)n3)cc2)cc1
inactive: HCT-15 colon 28.6% | HT29 colon 13.2% | SNB-75 CNS 71.2% | SNB-19 CNS 60.6% | U251 CNS 23.9% | PC-3 prostate 48% | SK-MEL-5 melanoma 98.8% | UACC-62 melanoma 68.3% | LOX IMVI melanoma 11.5% | SK-MEL-28 melanoma 89.3%

N#C/C(=C\c1ccc2ccccc2c1)C(=O)Nc1sc2c(c1C#N)CCC2
inactive: HCT-15 colon 99% | HT29 colon 121% | SNB-75 CNS 102% | SNB-19 CNS 98.9% | U251 CNS 99% | PC-3 prostate 98.1% | SK-MEL-5 melanoma 98% | UACC-62 melanoma 90.3% | LOX IMVI melanoma 95.6% | SK-MEL-28 melanoma 113%

O=S(=O)(Nc1ccc(-n2cnc3cc(-c4ccc(O)cc4)ccc32)cc1)C1CC1
inactive: HCT-15 colon 85.1% | HT29 colon 98.9% | SNB-75 CNS 51.3% | SNB-19 CNS 83.6% | U251 CNS 74.6% | PC-3 prostate 83.4% | SK-MEL-5 melanoma 88% | UACC-62 melanoma 73.8% | LOX IMVI melanoma 116% | SK-MEL-28 melanoma 94.2%

COC[C@]12CC[C@@H](C)[C@H](C)[C@H]1C1=CC[C@@H]3[C@@]4(C)CCCNC(C)(C)[C@@H]4CC[C@@]3(C)[C@]1(C)CC2
inactive: SNB-75 CNS 105% | SNB-19 CNS 47.8% | PC-3 prostate 18.4% | SK-MEL-5 melanoma 35.6% | UACC-62 melanoma 17.2%
active: HCT-15 colon 8.12% | HT29 colon 0.874% | U251 CNS -34.8% | LOX IMVI melanoma -87.8% | SK-MEL-28 melanoma -59.6%

Cc1ccc(S(=O)(=O)N/N=C/c2cn(-c3ccc(F)cc3)nc2-c2ccc(S(C)(=O)=O)cc2)cc1
inactive: HCT-15 colon 99.4% | HT29 colon 105% | SNB-75 CNS 110% | SNB-19 CNS 97.1% | U251 CNS 101% | PC-3 prostate 95.4% | SK-MEL-5 melanoma 102% | UACC-62 melanoma 91.6% | LOX IMVI melanoma 100% | SK-MEL-28 melanoma 106%

C/C(=C(/c1ccc(O)cc1)c1ccc(OCCN2CCCCCC2)cc1)c1ccccc1
inactive: SNB-75 CNS 71.2% | SNB-19 CNS 64.3% | U251 CNS 41.2% | PC-3 prostate 44.1% | SK-MEL-5 melanoma 58.4% | UACC-62 melanoma 56.9% | SK-MEL-28 melanoma 21%
active: HCT-15 colon -20.7% | HT29 colon -8.88% | LOX IMVI melanoma 5.39%

C#C[C@]1(O)CC[C@H]2[C@@H]3CC=C4c5sc(Nc6cc(OC)ccc6OC)nc5CC[C@]4(C)[C@H]3CC[C@@]21C
active: SNB-75 CNS 2.31% | SK-MEL-5 melanoma 6.5% | UACC-62 melanoma -14% | LOX IMVI melanoma 5.19% | SK-MEL-28 melanoma -46.6%
inactive: HCT-15 colon 10.3% | HT29 colon 21.1% | SNB-19 CNS 38.3% | U251 CNS 26.1% | PC-3 prostate 18.9%

CCNC(=O)Oc1ccc(/C(=C(/C)c2ccc(Cl)cc2)c2ccc(OCCN3CCCC3)cc2)cc1
inactive: HCT-15 colon 60.5% | HT29 colon 19.6% | SNB-75 CNS 85.7% | SNB-19 CNS 81.6% | U251 CNS 60.1% | PC-3 prostate 82.4% | SK-MEL-5 melanoma 86.3% | UACC-62 melanoma 98.3% | LOX IMVI melanoma 49.2% | SK-MEL-28 melanoma 89%

Cc1ccc(NC(=O)c2ccc(CN3CCN(C)CC3)c(I)c2)cc1Oc1ccc(-c2[nH]nc3ncnc(N)c23)cc1
active: HCT-15 colon -54.1% | HT29 colon -71.1% | U251 CNS -59.8% | LOX IMVI melanoma -86.5% | SK-MEL-28 melanoma -84.6%
inactive: SNB-75 CNS 100% | SNB-19 CNS 96.5% | PC-3 prostate 75.2% | SK-MEL-5 melanoma 62.6% | UACC-62 melanoma 85%
